The list is not random: actives were taken first. Their share in the collection is about 27%.
CYP2C9 inhib: human CYP2C9 inhibition. AID 777. CYP2C9 Supersomes, luciferin-H conversion, luminescence. P11712. 96,000 compounds, 20% hits. inhibition, % at 5 µM;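 active = blocking of liver enzyme CYP2C9 beyond about 50% at 5 µM, limit read from the data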
CYP2C19 inh: human CYP2C19 inhibition. P33261. CYP2C19 Supersomes, luciferin-H EGE luminescence, 30 min. inhibition, % at 5 µM. 96,000 compounds, 21% hits;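 active = CYP2C19 inhibition above a set limit at 5 µM in the primary screen, cut at about 50% in these data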;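 also: plate controls were negative control wells for no effect and 2.5 mM tranylcypromine positive control for full effect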
Target sequence (P33261 whole entry, looked up): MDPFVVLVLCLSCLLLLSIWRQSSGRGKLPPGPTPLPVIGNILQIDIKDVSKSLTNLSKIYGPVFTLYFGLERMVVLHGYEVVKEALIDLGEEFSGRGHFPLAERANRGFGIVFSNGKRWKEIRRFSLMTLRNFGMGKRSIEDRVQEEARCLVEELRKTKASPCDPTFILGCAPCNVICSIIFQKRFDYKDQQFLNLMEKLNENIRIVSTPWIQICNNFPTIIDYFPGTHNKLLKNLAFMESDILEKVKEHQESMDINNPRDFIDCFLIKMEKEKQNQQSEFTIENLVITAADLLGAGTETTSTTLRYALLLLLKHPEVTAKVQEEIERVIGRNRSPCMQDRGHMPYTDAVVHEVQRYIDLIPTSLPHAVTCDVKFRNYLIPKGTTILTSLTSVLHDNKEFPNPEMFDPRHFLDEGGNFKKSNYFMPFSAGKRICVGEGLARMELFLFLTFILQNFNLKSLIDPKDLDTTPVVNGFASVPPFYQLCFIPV
sEH inh: soluble epoxide hydrolase (human) inhibition; recombinant human sEH enzymatic activity assay; inhibition, % at 2 µM; 91,000 compounds, 0.34% hits; in the data active = inhibition above about 80%
sEH act: soluble epoxide hydrolase (human) activation; activation, % at 2 µM; 91,000 compounds, 0.04% hits; AID 717; purified human sEH enzymatic activity, activator screen; P34913; in the data active = activation above about 37%
CYP2C9 act: activators of human CYP2C9; recombinant CYP2C9, luciferin-H conversion, luminescence; stronger effect = higher value; factor 1 = untreated enzyme, 0 = blocked; activation factor at 5 µM; P11712; 96,000 compounds, 1.4% hits;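 active = activation factor of 2 or more for CYP2C9 at a 5 µM dose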;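 also: 0 = sulfaphenazole-blocked wells and 1 = vehicle-only wells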
CYP2C19 act: activators of human cytochrome P450 2C19. P33261. recombinant CYP2C19, luciferin-H EGE luminescence; stronger effect = higher value; 0 = fully inhibited enzyme, 1 = untreated enzyme. activation factor at 5 µM. 96,000 tested, under 10 active. AID 1025;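 active = activation factor of at least 2 at 5 µM in the primary screen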;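 also: 0 = wells with 2.5 mM tranylcypromine and 1 = vehicle-only wells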
Numbers without * were called inactive; . = no result given.

SMILES	CYP2C9 inhib	CYP2C19 inh	sEH inh	sEH act	CYP2C9 act	CYP2C19 act
Cn1nnc(NC(=O)COc2ccc(C3CCCCC3)cc2)n1	52.8*	39.0	10.2	-6.3	0.5	0.6
CCN1c2ccccc2-c2nc3ccccc3n2C1c1cccnc1 (stereo not drawn)	71.1*	15.3	6.7	-6.6	0.3	0.8
CCn1c(=O)cc(N2CCCCC2)[nH]c1=O	-19.5	-8.9	-2.2	2.3	1.2	1.1
O=C(COc1ccc([N+](=O)[O-])cc1)NN=C1CCCC1	10.0	18.4	4.6	-7.2	0.9	0.8
O=C(CN(Cc1ccccc1)S(=O)(=O)c1ccccc1)N/N=C/c1ccc2c(c1)OCO2	74.2*	53.1*	6.0	-3.8	0.3	0.5
O=C(OCc1nnc(-c2ccccc2)o1)c1cn(-c2ccccc2)nc1-c1ccccc1	90.7*	54.9*	-6.4	6.0	0.1	0.5
CCOC(=O)c1sc2nc(C)cc(C)c2c1N	10.1	11.2	.	.	0.9	0.9
O=C(Cn1c(=O)oc2cc(S(=O)(=O)N3CCCC3)ccc21)N1CCN(c2ccccc2)CC1	17.0	-8.6	-15.0	13.9	0.8	1.1
c1ccc(CSc2nnnn2-c2ccc3c(c2)OCCO3)nc1	41.0	89.7*	-2.1	0.7	0.6	0.1
O=C(O)C1CC(=O)N(c2ccc(OCc3c(F)cccc3Cl)cc2)C1 (stereo not drawn)	7.0	-2.3	5.4	-6.5	0.9	1
O=C(CN1CCOCC1)NC1C2CC3CC(C2)CC1C3 (stereo not drawn)	-9.9	-8.4	7.7	-5.1	1.1	1.1
Cc1ccnc(NS(=O)(=O)c2ccc(NC(=O)c3c(-c4ccccc4Cl)noc3C)cc2)n1	.	.	8.1	-8.2	.	.
CCOC(=O)CSc1nc(-c2ccc(OC)cc2)ns1	-3.5	13.2	3.4	-5.7	1	0.9
Cc1ccc(S(=O)(=O)/C(C#N)=C/c2c(N3CCC(C(N)=O)CC3)nc3ccccn3c2=O)cc1	92.0*	30.7	-17.8	20.2	0.1	0.7
Cn1cc(C(=O)Nc2ccc(F)c(F)c2)cn1	-12.6	-5.5	-9.8	13.1	1.1	1.1
NC(=O)c1ccsc1NC(=O)COC(=O)C1CCCN1C(=O)c1cccs1 (stereo not drawn)	72.3*	72.4*	.	.	0.3	0.3
Cc1cc(C)cc(N2CCCn3c2nc2c3c(=O)n(CCN3CCOCC3)c(=O)n2C)c1	-1.8	-11.8	-16.2	17.7	1	1.1
CCOc1ccccc1Oc1coc2cc(O)ccc2c1=O	-211.0	29.7	2.9	-2.6	3.1*	0.7
O=C(CN1C(=O)C2C3C=CC(C3)C2C1=O)NCc1ccco1 (stereo not drawn)	.	.	-13.4	16.6	.	.
CN(C)C(/C=C/Nc1ccc(C#N)cc1)=C(C#N)C#N	24.6	57.7*	-6.3	5.2	0.8	0.4
O=c1/c(=C/c2ccccn2)sc2n1CN(c1ccccc1)CN=2	30.6	9.3	6.5	-5.2	0.7	0.9
Cc1cccc(N2CCN(C(=O)c3c(C)nn(Cc4ccccc4Cl)c3C)CC2)c1C	33.5	1.6	0.1	2.9	0.7	1
O=C(Cn1c(-c2cscn2)nc2ccccc21)Nc1ccc2ccccc2c1	63.0*	39.1	.	.	0.4	0.6
COc1cccc(C2c3c(-c4cc(Cl)c(C)cc4O)n[nH]c3C(=O)N2Cc2cccnc2)c1 (stereo not drawn)	72.0*	42.8	-11.0	8.1	0.3	0.6
CCOC(=O)c1sc(N)c(C#N)c1COC(=O)CNC(=O)c1ccccc1	72.9*	42.2	-3.0	1.1	0.3	0.6
SMILES	CYP2C9 inhib	CYP2C19 inh	sEH inh	sEH act	CYP2C9 act	CYP2C19 act
COc1ccc(NC2CC(=O)N(c3ccccc3)C2=O)cc1 (stereo not drawn)	-3.1	54.7*	3.6	-2.3	1	0.5
Clc1ccc(-n2nnnc2SCc2c(-c3ccccc3)nc3sccn23)cc1	89.0*	24.9	0.2	-1.5	0.1	0.8
CCOc1ccc2nc(NC(=O)C3CCN(S(=O)(=O)c4cnc[nH]4)CC3)sc2c1	84.0*	83.5*	-0.5	-2.1	0.2	0.2
C/C(N)=C(/C#N)C(=O)COC(=O)CSc1ccc2ccccc2c1	4.7	27.5	6.3	-7.1	1	0.7
Fc1ccc(CSc2nnc(Cc3sc(-c4ccccc4)nc3-c3ccccc3)o2)cc1	72.4*	14.6	4.9	-4.8	0.3	0.9
COCCNC(=O)C(c1ccc(C)cc1)N(C(=O)CCC(=O)Nc1ccccn1)C1CCCC1 (stereo not drawn)	-3.9	17.7	4.2	-5.9	1	0.8
CCCCNC(=O)CN1C(=O)NC2(CCCc3ccccc32)C1=O (stereo not drawn)	68.2*	-5.7	-11.6	9.9	0.3	1.1

High-throughput results: PubChem BioAssay, several laboratories
